Screening results (PubChem BioAssay)
This is a sample that favours compounds with a hit; in the whole collection about 3.1% have one here.
PAFAH2 inh: PAFAH2 enzyme inhibitors, primary screen, biochemical, fluorescence polarization, human. Platelet-activating factor acetylhydrolase 2, cytoplasmic (Homo sapiens), Q99487. recombinant PAFAH2, FP-rhodamine activity probe. inhibition, % at 3.39 µM. 340,000 tested, 0.99% active;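 active = inhibition above the mean over all tested compounds plus 3 SD, cut at about 30% in these data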;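 note: inhibitors block probe labeling of enzyme so polarization drops; 0% = enzyme with DMSO and 100% = wells lacking PAFAH2 protein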
PAFAH1B3 inh: PAFAH1B3 enzyme inhibitors, primary screen, biochemical, fluorescence polarization, human. 340,000 tested, 0.28% active. inhibition, % at 3.39 µM. Platelet-activating factor acetylhydrolase IB subunit alpha1 (Homo sapiens), Q15102. recombinant PAFAH1B3, FP-rhodamine probe. AID 492972, 2010;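 active = inhibition above the screen-wide average of all tested compounds plus 3 SD, cut at about 25% in these data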;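 note: 0% = enzyme with DMSO only and 100% = wells lacking PAFAH1B3 protein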
Target sequence (Q15102 whole entry, looked up): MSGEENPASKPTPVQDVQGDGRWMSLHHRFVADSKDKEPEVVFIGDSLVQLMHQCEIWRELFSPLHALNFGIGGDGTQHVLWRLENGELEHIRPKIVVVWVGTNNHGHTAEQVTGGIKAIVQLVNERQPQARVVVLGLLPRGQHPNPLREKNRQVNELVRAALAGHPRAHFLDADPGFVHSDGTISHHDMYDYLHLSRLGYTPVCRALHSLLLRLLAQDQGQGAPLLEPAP
PAFAH1B2 inh: PAFAH1B2 enzyme inhibitors, primary screen, biochemical, fluorescence polarization, human; recombinant PAFAH1B2, FP-rhodamine activity probe; inhibition, % at 3.39 µM; 340,000 tested, 1.2% active; AID 492953, 2010;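 active = inhibition above the mean of all tested compounds plus 3 SD, cut at about 24% in these data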;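 note: 0% = enzyme with DMSO and 100% = wells lacking PAFAH1B2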
Target sequence (P68402 whole entry, looked up): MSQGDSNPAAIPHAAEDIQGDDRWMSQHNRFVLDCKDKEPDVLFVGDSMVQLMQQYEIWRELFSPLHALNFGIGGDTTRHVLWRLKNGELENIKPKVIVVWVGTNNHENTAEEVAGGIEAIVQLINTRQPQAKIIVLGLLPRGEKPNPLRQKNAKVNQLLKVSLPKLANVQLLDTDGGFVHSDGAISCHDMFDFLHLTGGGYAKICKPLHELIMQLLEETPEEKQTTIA
pPAFAH FP inh: pPAFAH enzyme inhibitors, primary screen, biochemical, fluorescence polarization, human. Platelet-activating factor acetylhydrolase (Homo sapiens), Q13093. recombinant pPAFAH, FP-rhodamine probe fluorescence polarization. inhibition, % at 3.39 µM. 330,000 tested, 1.5% active. AID 463082, 2010;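 active = inhibition above the mean inhibition across the screen plus 3 SD, cut at about 25% in these data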;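 note: inhibitors block binding of the rhodamine activity-based probe so polarization drops; 0% = enzyme with DMSO and 100% = wells lacking pPAFAH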
Rin1-Abl PPI inh: inhibitors of Rin1-Abl protein binding, primary screen, biochemical, TR-FRET; Tyrosine-protein kinase ABL1 (Homo sapiens) + Ras and Rab interactor 1 (Homo sapiens), …; inhibition, % at 7.35 µM; 360,000 tested, 0.4% active; in the data active = inhibition above about 5%, passing the limit was not always enough
E coli Lon inh: inhibitors of E. coli Lon protease, primary screen, biochemical, fluorescence polarization; 360,000 tested, 0.42% active; inhibition, % at 7.94 µM; purified E. coli Lon protease; P0A9M0; in the data active = inhibition above about 13%, passing the limit was not always enough;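 note: 0% = enzyme with probe and DMSO and 100% = no enzyme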
PAFAH2 confirm: PAFAH2 enzyme inhibitors, confirmation, biochemical, fluorescence polarization, human; shares compounds with PAFAH2 inh; recombinant PAFAH2, FP-rhodamine activity probe; inhibition, % at 3.39 µM; 2,300 tested, 65% active;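 active = mean inhibition over three repeats above a set limit taken from the earlier primary screen, cut at about 30% in these data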;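 note: inhibitor blocks binding of rhodamine activity probe so polarization falls; 0% = enzyme with DMSO and 100% = wells lacking PAFAH2 protein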
Active calls of the source: *.

How did O=C1CCCC/C=C\C[C@H](CC(=O)N(CCO)Cc2ccccc2)C(=O)N[C@@H](c2ccccc2)CO1 do in these assays?
PAFAH2 inh: 48.2*; PAFAH1B3 inh: 6.5; PAFAH1B2 inh: 3.6; pPAFAH FP inh: 5.6; Rin1-Abl PPI inh: 0.5; E coli Lon inh: -12.5; PAFAH2 confirm: 32.6*

Results for Cc1ccc(S(=O)(=O)Nc2cccc(C(=O)NCCCN3CCOCC3)c2)cc1F ?
PAFAH2 inh: -0.8; PAFAH1B3 inh: 4.7; PAFAH1B2 inh: 3.7; pPAFAH FP inh: 2.2; Rin1-Abl PPI inh: 1.4; E coli Lon inh: -4.1

How did COc1cccc(C(=O)OCC(=O)N2CCc3ccccc32)c1OC do in these assays?
PAFAH2 inh: 43.3*; PAFAH1B3 inh: 4.8; PAFAH1B2 inh: 1.6; Rin1-Abl PPI inh: -3.2; E coli Lon inh: -7.8; PAFAH2 confirm: 42.6*

How did COc1cccc(NC(=O)CN(C)C(=O)c2cc(-c3ccco3)nc3ccccc23)c1 do in these assays?
PAFAH2 inh: 8.0; PAFAH1B3 inh: 8.0; PAFAH1B2 inh: -3.4; pPAFAH FP inh: 9.4; Rin1-Abl PPI inh: -0.2; E coli Lon inh: -3.6

How did O=C(COC(=O)c1cccnc1Cl)NC1CCCCC1 do in these assays?
PAFAH2 inh: 71.6*; PAFAH1B3 inh: 6.2; PAFAH1B2 inh: 6.2; pPAFAH FP inh: 2.5; Rin1-Abl PPI inh: 1.1; E coli Lon inh: 3.6; PAFAH2 confirm: 48.8*

What do the screens show for `CCN1C(=O)c2cccc3c(S(=O)(=O)N4CCC(C)CC4)ccc1c23`?
PAFAH2 inh: -2.4; PAFAH1B3 inh: 2.0; PAFAH1B2 inh: 3.1; pPAFAH FP inh: 0.3; Rin1-Abl PPI inh: 0.2; E coli Lon inh: -3.6

How did COc1cccc(CNC(=O)COC(=O)c2ccc(N3CCCC3=O)cc2)c1 do in these assays?
Rin1-Abl PPI inh: -0.7; E coli Lon inh: -7.9

What do the screens show for `CCOc1cc(C(=O)OCc2ccc([N+](=O)[O-])cc2)ccc1OCC(=O)N1CCOCC1`?
PAFAH2 inh: 17.2; PAFAH1B3 inh: -3.9; PAFAH1B2 inh: -4.8; pPAFAH FP inh: 10.3; Rin1-Abl PPI inh: 0.6; E coli Lon inh: -5.2

What do the screens show for `O=C(O)CN1C(=O)COc2ccc(S(=O)(=O)N3CCCCCC3)cc21`?
PAFAH2 inh: -2.4; PAFAH1B3 inh: 2.9; PAFAH1B2 inh: 6.0; pPAFAH FP inh: 0.9; Rin1-Abl PPI inh: 2.0; E coli Lon inh: -7.3

What do the screens show for `CCC(C)(C)C1CCC2(CC1)NC(=O)N(CC(=O)N(C)Cc1ccc3c(c1)OCCO3)C2=O` (configuration not stated)?
PAFAH2 inh: -0.2; PAFAH1B3 inh: 6.9; PAFAH1B2 inh: 21.7; pPAFAH FP inh: -1.1; Rin1-Abl PPI inh: -0.8; E coli Lon inh: -11.4

How did COc1ccc(C(=O)Nc2ccc3c(c2)OCO3)cc1S(=O)(=O)N1CCOCC1 do in these assays?
Rin1-Abl PPI inh: -1.3; E coli Lon inh: 6.2

Results for CCc1cc2c(=O)oc(-c3ccc(F)cc3)nc2s1 ?
PAFAH2 inh: 81.6*; PAFAH1B3 inh: -2.3; PAFAH1B2 inh: -5.7; pPAFAH FP inh: 13.5; Rin1-Abl PPI inh: 2.0; E coli Lon inh: 8.2; PAFAH2 confirm: 83.8*

What do the screens show for `Cc1c(C(c2cccc(Br)c2)c2c(C)n(C)n(-c3ccccc3)c2=O)c(=O)n(-c2ccccc2)n1C`?
PAFAH2 inh: 38.7*; PAFAH1B3 inh: 4.1; PAFAH1B2 inh: 1.6; pPAFAH FP inh: 0.7; Rin1-Abl PPI inh: -1.1; E coli Lon inh: 0.8; PAFAH2 confirm: 20.4

What do the screens show for `CCCn1c(C)cc(/C=C(\C#N)C(=O)OCC(=O)Nc2cccc(OC)c2)c1C`?
PAFAH2 inh: 53.6*; PAFAH1B3 inh: -1.1; PAFAH1B2 inh: 0.0; pPAFAH FP inh: -5.0; Rin1-Abl PPI inh: -0.5; E coli Lon inh: -0.3; PAFAH2 confirm: 59.5*
